Results from PubChem BioAssay.
Active and inactive are the calls of the source.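 The calls were made as follows, unless noted: active = compounds killing one labelled cell type while sparing the other, by normalised counts and ratio limits, not self-fluorescent; inactive = the rest.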

Assays:
[1] = target: 6-phosphogluconate dehydrogenase, decarboxylating (Homo sapiens) (UniProt P52209); test: 6PGD enzyme inhibitors, primary screen, biochemical, human, recombinant enzyme, NADPH absorbance (AID 1159550;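 active = at least 20% inhibition of 6-phosphogluconate dehydrogenase activity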); conditions: recombinant 6PGD, NADPH absorbance 341 nm; at 10 µM; stronger effect = higher value
[2] = differential killing of epithelial or mesenchymal cells, primary screen, imaging, PC-3E GFP, TEM4-18 mCherry, co-culture (AID 1345086); conditions: imaging cell counts, at 1 µM; for red/green cell ratio (normalised): actives lie on both sides, counts scaled to control wells, 1 = unselective;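 as to all read-outs here: cells exposed to compound for 72 h before imaging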;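 as to red/green cell ratio (normalised): normalised mesenchymal count divided by normalised epithelial count so high means epithelial killing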
[3] = target: Mitogen-activated protein kinase 7 (Homo sapiens) (UniProt Q13164); test: ERK5 transactivation activators in reporter cells, primary screen, cell-based, HTS (AID 1508626;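 active = luciferase signal above three times the same-plate solvent-only control wells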;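 also: luciferase driven by Gal4-ERK5 fusion binding five Gal4 sites before minimal TATA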); conditions: HeLa Gal4-ERK5 transactivation, 18 h, at 5 µM, stronger effect = higher value
[4] = measured here: epithelial PC-3E GFP cell survival
[5] = measured here: mesenchymal TEM4-18 mCherry cell survival

6-phosphogluconate dehydrogenase, decarboxylating (Homo sapiens), sequence (P52209 whole entry, looked up): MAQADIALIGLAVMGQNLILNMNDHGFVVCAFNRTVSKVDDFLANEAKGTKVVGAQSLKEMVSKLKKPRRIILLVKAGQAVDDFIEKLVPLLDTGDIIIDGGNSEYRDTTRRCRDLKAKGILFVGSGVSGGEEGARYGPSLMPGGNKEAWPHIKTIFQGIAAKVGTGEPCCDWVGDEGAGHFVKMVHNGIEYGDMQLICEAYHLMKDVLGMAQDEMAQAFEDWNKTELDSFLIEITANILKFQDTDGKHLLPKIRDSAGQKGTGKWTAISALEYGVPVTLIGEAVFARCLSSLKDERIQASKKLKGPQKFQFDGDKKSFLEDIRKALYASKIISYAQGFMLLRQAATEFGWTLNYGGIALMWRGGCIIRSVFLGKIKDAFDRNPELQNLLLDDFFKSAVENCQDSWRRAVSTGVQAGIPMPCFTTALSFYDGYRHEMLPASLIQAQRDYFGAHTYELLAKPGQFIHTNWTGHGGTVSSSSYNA
Mitogen-activated protein kinase 7 (Homo sapiens), sequence (Q13164 whole entry, looked up, the tested form may be a part): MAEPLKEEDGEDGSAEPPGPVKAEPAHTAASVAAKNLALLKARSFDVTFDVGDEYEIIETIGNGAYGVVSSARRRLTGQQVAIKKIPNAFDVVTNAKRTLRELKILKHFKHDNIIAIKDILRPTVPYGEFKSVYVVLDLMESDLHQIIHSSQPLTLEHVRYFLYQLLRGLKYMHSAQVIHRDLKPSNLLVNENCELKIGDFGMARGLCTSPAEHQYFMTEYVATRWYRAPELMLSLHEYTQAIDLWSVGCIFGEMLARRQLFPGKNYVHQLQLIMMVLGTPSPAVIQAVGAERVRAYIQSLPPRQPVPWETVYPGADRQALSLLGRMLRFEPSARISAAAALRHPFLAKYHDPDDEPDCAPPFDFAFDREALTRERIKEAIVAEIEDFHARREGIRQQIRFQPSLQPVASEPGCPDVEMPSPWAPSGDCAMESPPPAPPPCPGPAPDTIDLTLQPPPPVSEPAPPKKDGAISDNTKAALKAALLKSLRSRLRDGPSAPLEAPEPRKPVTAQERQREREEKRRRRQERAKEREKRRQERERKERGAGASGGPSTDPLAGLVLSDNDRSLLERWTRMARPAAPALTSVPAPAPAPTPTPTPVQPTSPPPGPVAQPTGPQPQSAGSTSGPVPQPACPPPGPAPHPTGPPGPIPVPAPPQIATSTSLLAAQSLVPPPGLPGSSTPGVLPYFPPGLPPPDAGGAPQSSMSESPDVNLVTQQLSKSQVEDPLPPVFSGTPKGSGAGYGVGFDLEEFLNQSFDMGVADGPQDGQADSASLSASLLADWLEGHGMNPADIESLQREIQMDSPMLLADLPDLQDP

## COc1ccc2c(c1)OCC(Cc1ccc(OC)c(OC(C)=O)c1)C2=O (stereo not given)
[1]
  inhibition: 2.88% (inactive)
[2]
  red/green cell ratio (normalised): 0.86 (inactive)
[2]; [4]
  normalised cell number: 0.47
[2]; [5]
  normalised cell number: 0.4
[3]
  luciferase signal: 80 AU (inactive)

## Cc1cc(O)c(C=O)c2c1C(=O)Oc1c(C)c(O)c3c(c1O2)C(O)OC3=O (stereo not given)
[1]
  inhibition: 7.31% (inactive)
[2]
  red/green cell ratio (normalised): 0.95 (inactive)
[2]; [4]
  normalised cell number: 1.01
[2]; [5]
  normalised cell number: 0.96
[3]
  luciferase signal: 136 AU (inactive)

## CC(C)=CC1C(C(=O)O)C1(C)C (stereo not given)
[1]
  inhibition: -0.837% (inactive)
[2]
  red/green cell ratio (normalised): 1.07 (inactive)
[2]; [4]
  normalised cell number: 0.96
[2]; [5]
  normalised cell number: 1.03
[3]
  luciferase signal: 44 AU (inactive)

## COC(=O)[C@@]1(C)CCC[C@]2(C)c3ccc(O)c(C(C)C)c3CCC12 (stereo not given in full)
[1]
  inhibition: -0.875% (inactive)
[2]
  red/green cell ratio (normalised): 1.1 (inactive)
[2]; [4]
  normalised cell number: 0.97
[2]; [5]
  normalised cell number: 1.07
[3]
  luciferase signal: 52 AU (inactive)

## COc1ccc(-c2coc3c(O)c(OC)ccc3c2=O)cc1
[1]
  inhibition: 11.6% (inactive)
[2]
  red/green cell ratio (normalised): 0.97 (inactive)
[2]; [4]
  normalised cell number: 1.1
[2]; [5]
  normalised cell number: 1.06
[3]
  luciferase signal: 100 AU (inactive)

## COc1ccc2c(C)cc(=O)oc2c1
[1]
  inhibition: 13.6% (inactive)
[2]
  red/green cell ratio (normalised): 1.03 (inactive)
[2]; [4]
  normalised cell number: 1.13
[2]; [5]
  normalised cell number: 1.16
[3]
  luciferase signal: 60 AU (inactive)

## COc1ccc(-c2coc3c(OC)c(OC)cc(O)c3c2=O)cc1
[1]
  inhibition: -3.95% (inactive)
[2]
  red/green cell ratio (normalised): 1.01 (inactive)
[2]; [4]
  normalised cell number: 1.18
[2]; [5]
  normalised cell number: 1.19
[3]
  luciferase signal: 56 AU (inactive)

## COc1cc(O)c2c(=O)cc(C)oc2c1CC=C(C)C
[1]
  inhibition: 12.4% (inactive)
[2]
  red/green cell ratio (normalised): 1.22 (inactive)
[2]; [4]
  normalised cell number: 0.96
[2]; [5]
  normalised cell number: 1.17
[3]
  luciferase signal: 36 AU (inactive)

## COC1(C)CCC2OC2(C)CCC2C1CC2(C)C (stereo not given)
[1]
  inhibition: 10.7% (inactive)
[2]
  red/green cell ratio (normalised): 1.21 (inactive)
[2]; [4]
  normalised cell number: 0.76
[2]; [5]
  normalised cell number: 0.91
[3]
  luciferase signal: 80 AU (inactive)

## C=CC(C1=CC(=O)C(OC)=CC1=O)c1ccc(O)cc1 (stereo not given)
[1]
  inhibition: 1.39% (inactive)
[2]
  red/green cell ratio (normalised): 0.91 (inactive)
[2]; [4]
  normalised cell number: 1.05
[2]; [5]
  normalised cell number: 0.95
[3]
  luciferase signal: 136 AU (inactive)

## CC(=O)c1c(O)cc(O)cc1O
[1]
  inhibition: -5.07% (inactive)
[2]
  red/green cell ratio (normalised): 1.24 (inactive)
[2]; [4]
  normalised cell number: 0.74
[2]; [5]
  normalised cell number: 0.92
[3]
  luciferase signal: 44 AU (inactive)

## CC(C)c1c(O)c(-c2cc3c(c(C(C)C)c2O)CCC2C(C)(C)CCC[C@]32C)cc2c1CCC1C(C)(C)CCC[C@]21C (stereo not given in full)
[1]
  inhibition: -2.25% (inactive)
[2]
  red/green cell ratio (normalised): 1 (inactive)
[2]; [4]
  normalised cell number: 1.03
[2]; [5]
  normalised cell number: 1.03
[3]
  luciferase signal: 40 AU (inactive)

## CC(CCC(=O)O)[C@H]1CCC2C3CC[C@@H]4CC(=O)CC[C@]4(C)C3C=C[C@@]21C (stereo not given in full)
[1]
  inhibition: 12.1% (inactive)
[2]
  red/green cell ratio (normalised): 0.9 (inactive)
[2]; [4]
  normalised cell number: 1
[2]; [5]
  normalised cell number: 0.9
[3]
  luciferase signal: 28 AU (inactive)

## O=C(O)c1cc2cc(Cl)ccc2[nH]1
[1]
  inhibition: -0.282% (inactive)
[2]
  red/green cell ratio (normalised): 1 (inactive)
[2]; [4]
  normalised cell number: 1.21
[2]; [5]
  normalised cell number: 1.21
[3]
  luciferase signal: 52 AU (inactive)

## O=c1c(-c2cc(O)c(O)c(O)c2)coc2cc(O)c(O)c(O)c12
[1]
  inhibition: 29.2% (active)
[2]
  red/green cell ratio (normalised): 0.99 (inactive)
[2]; [4]
  normalised cell number: 1.01
[2]; [5]
  normalised cell number: 1
[3]
  luciferase signal: 220 AU (active)

## CC(C)=CCOc1cc2oc(=O)ccc2cc1O
[1]
  inhibition: 1.28% (inactive)
[2]
  red/green cell ratio (normalised): 1.03 (inactive)
[2]; [4]
  normalised cell number: 1.12
[2]; [5]
  normalised cell number: 1.16
[3]
  luciferase signal: 36 AU (inactive)

## COC(=O)c1c(C)c2c(c(C)c1O)OC(=O)c1c(C)c(Cl)c(O)c(Cl)c1O2
[1]
  inhibition: 11.2% (inactive)
[2]
  red/green cell ratio (normalised): 0.9 (inactive)
[2]; [4]
  normalised cell number: 1.03
[2]; [5]
  normalised cell number: 0.93
[3]
  luciferase signal: 128 AU (inactive)

## OC[C@H]1O[C@@H](n2cnc3c(NCc4ccco4)ncnc32)[C@H](O)[C@@H]1O
[1]
  inhibition: 3.79% (inactive)
[2]
  red/green cell ratio (normalised): 1.48 (inactive)
[2]; [4]
  normalised cell number: 0.37
[2]; [5]
  normalised cell number: 0.55
[3]
  luciferase signal: 40 AU (inactive)

## O=C1C=CC2=C3c4cc(O)c(O)cc4CC3(O)COC2=C1O (stereo not given)
[1]
  inhibition: 27.6% (active)
[2]
  red/green cell ratio (normalised): 0.83 (inactive)
[2]; [4]
  normalised cell number: 1.07
[2]; [5]
  normalised cell number: 0.89
[3]
  luciferase signal: 32 AU (inactive)

## COc1cc(O)ccc1C(C)=O
[1]
  inhibition: 12.4% (inactive)
[2]
  red/green cell ratio (normalised): 0.96 (inactive)
[2]; [4]
  normalised cell number: 0.95
[2]; [5]
  normalised cell number: 0.91
[3]
  luciferase signal: 124 AU (inactive)

## C=C1CCC2C(CC2(C)C)C(=O)CCC1O (stereo not given)
[1]
  inhibition: 28.4% (active)
[2]
  red/green cell ratio (normalised): 1.02 (inactive)
[2]; [4]
  normalised cell number: 0.93
[2]; [5]
  normalised cell number: 0.96
[3]
  luciferase signal: 132 AU (inactive)

## COC(=O)c1c(OC)cc2c(c1C)Oc1c(Cl)c(O)c(Cl)c(C)c1C(=O)O2
[1]
  inhibition: -6.18% (inactive)
[2]
  red/green cell ratio (normalised): 1.02 (inactive)
[2]; [4]
  normalised cell number: 1.07
[2]; [5]
  normalised cell number: 1.1
[3]
  luciferase signal: 56 AU (inactive)
